This passage reports z-score, activity, negative = inhibition and Potency results from PubChem BioAssay (NCATS).

Inconclusive results are not listed. Active and inactive are the calls of the source. The call rests on the fitted dose curve; in most records, active means well fitted inhibition curve with a large enough effect; inconclusive means small, poorly fitted or top-dose-only effect; inactive means flat fitted curve, though single readings scatter.

A short description of assay [1]: qHTS for identification of novel therapeutic agents for treatment of microphthalmiaassociated transcription factor (MiT) renal cell carcinoma (RCC) (AID 1963991). The note with it: CellTiter-Glo, 48 h, stronger effect = lower value. The method, boiled down: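 Three TFE3-fusion RCC cell lines (UOK109, UOK124, UOK145), 500 cells/well, were exposed to the 1912-compound MIPE 4.0 library for 48 hours at 37 C. Viability was read by CellTiter-Glo luminescence, normalised to DMSO (100%) and empty wells (0%), with 11-concentration curve fits.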
Background: Quantitative high-throughput screening tests each substance at several concentrations.

Assay [2] in a line: qHTS profiling for inhibitors of Plasmodium falciparum proliferation (AID 504749).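 Further: 0% = DMSO vehicle and full inhibition = artemisinin control; nearly all actives have a fitted effect of over 60% in size.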 Particulars: P. falciparum in erythrocytes, SYBR Green DNA, 72 h. The gist of the method: (§1)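 Readout was DNA-dye fluorescence from lysed cultures, ex 485/em 535 nm. Parasitized red cells had grown 72 h with compound; data scaled between 0.29 uM artemisinin and DMSO wells and corrected using vehicle-only plates.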

For assay [3], the system named is 3D7. The assay is described as above. The note with it: P. falciparum in erythrocytes, SYBR Green DNA, 72 h; series mostly up to 28.7 µM. The method, boiled down:
as §1

Assay [4] deals with 7G8. The description is as above. Particulars: P. falciparum in erythrocytes, SYBR Green DNA, 72 h; series mostly up to 28.7 µM. The gist of the method:
as §1

The test system of assay [5] is AA1029. The assay is described as above. The note with it: P. falciparum in erythrocytes, SYBR Green DNA, 72 h; series mostly up to 28.7 µM. The method, boiled down: as §1
The test system of assay [6] is AS120. The assay is described as above. The note with it: P. falciparum in erythrocytes, SYBR Green DNA, 72 h; series mostly up to 28.7 µM. The gist of the method:
as §1

For assay [7], the system named is ATS189. The assay is described as above. Particulars: P. falciparum in erythrocytes, SYBR Green DNA, 72 h; series mostly up to 28.7 µM. The method, boiled down: as §1
Assay [8] deals with ATS95. The assay is described as above. The note with it: P. falciparum in erythrocytes, SYBR Green DNA, 72 h; series mostly up to 28.7 µM. The gist of the method:
as §1

Assay [9] has as its system C2A. The description is as above. Particulars: P. falciparum in erythrocytes, SYBR Green DNA, 72 h; series mostly up to 28.7 µM. The method, boiled down: as §1
Assay [10] concerns CP185. The description is as above. Particulars: P. falciparum in erythrocytes, SYBR Green DNA, 72 h; series mostly up to 28.7 µM. The gist of the method:
as §1

The subject of assay [11] is CP192. The assay is described as above. The note with it: P. falciparum in erythrocytes, SYBR Green DNA, 72 h; series mostly up to 28.7 µM. The gist of the method:
as §1

Assay [12] deals with CP194. The description is as above. The note with it: P. falciparum in erythrocytes, SYBR Green DNA, 72 h; series mostly up to 28.7 µM. The method, boiled down:
as §1

Assay [13] deals with CP201. The description is as above. The note with it: P. falciparum in erythrocytes, SYBR Green DNA, 72 h; series mostly up to 28.7 µM. The method, boiled down: as §1
The test system of assay [14] is CP211. The assay is described as above. The note with it: P. falciparum in erythrocytes, SYBR Green DNA, 72 h; series mostly up to 28.7 µM. The method, boiled down:
as §1

Assay [15] relates to CP215. Described as above. The note with it: P. falciparum in erythrocytes, SYBR Green DNA, 72 h; series mostly up to 28.7 µM. The gist of the method:
as §1

In assay [16] the test system is CP217. Described as above. The note with it: P. falciparum in erythrocytes, SYBR Green DNA, 72 h; series mostly up to 28.7 µM. The gist of the method:
as §1

Assay [17] relates to CP191. The assay is described as above. The note with it: P. falciparum in erythrocytes, SYBR Green DNA, 72 h; series mostly up to 28.7 µM. The gist of the method: as §1
Setting [18] is: TFE3-RCC UOK109 viability, measured here: UOK109 Z-AUC.
Setting [19] is: TFE3-RCC viability, measured here: UOK124 Z-AUC.
Setting [20] is: TFE3-RCC viability, measured here: UOK145 Z-AUC.
Setting [21] is: at 28.7 µM (top of the series), parasite line A.
Setting [22] is: at 28.7 µM (top of the series), parasite line B.

Take `O=C(CS(=O)Cc1ccco1)NCC=CCOc1cc(CN2CCCCC2)ccn1` (stereo not drawn): the z-score stood at 0.673 in [1] (setting [18]), 0.332 in [1] (setting [19]) and 0.715 in assay [1] (setting [20]). The activity, negative = inhibition was 3.29% (inactive) in [2] (setting [21]) and -5.5% (inactive) in assay [2] (setting [22]). Also, the Potency result in [3], in assay [4], in assay [5], in [6], in [7] and in assay [8] was “inactive” in each case. Also, the Potency result in [9], in assay [10], in [11], in [12], in assay [13] and in [14] was “inactive” in each case. In addition, the Potency result in assay [15] and in assay [16] was “inactive” in each case.

Consider `C[C@H](Cn1cnc2c(N)ncnc21)OCP(=O)(O)O`, for which the figures for the z-score in assay [1] (setting [18]), in assay [1] (setting [19]) and in assay [1] (setting [20]) were 0.368, 0.295 and 0.62, respectively. In addition, the activity, negative = inhibition in assay [2] (setting [21]) is 2.65% (inactive); in assay [2] (setting [22]), 3.87% (inactive). In addition, the Potency entry in assay [3], in [4], in [5], in [6], in [7] and in assay [8] was “inactive” each time. For the same compound, the Potency entry in [9], in assay [10], in [17], in assay [11], in assay [12] and in assay [13] was “inactive” throughout. For the same compound, the Potency result in assay [14], in assay [15] and in assay [16] was “inactive” in each case.

In the case of `NS(=O)(=O)c1cc(C(=O)O)c(NCc2ccco2)cc1Cl`, the z-score in [1] (setting [18]) is -0.035; in assay [1] (setting [19]), -0.245; in [1] (setting [20]), 0.387.

As to `COC(=O)N[C@H](C(=O)N[C@@H](Cc1ccccc1)[C@@H](O)CN(Cc1ccc(-c2ccccn2)cc1)NC(=O)[C@@H](NC(=O)OC)C(C)(C)C)C(C)(C)C`, the results for the z-score in [1] (setting [18]), in assay [1] (setting [19]) and in assay [1] (setting [20]) were 0.351, -0.0676 and 2.98, respectively.

Consider `CNC[C@@H](O)[C@@H](O)[C@H](O)[C@H](O)CO`, for which the z-score worked out at 1.02 in [1] (setting [18]), 0.532 in [1] (setting [19]) and 0.899 in assay [1] (setting [20]). Moreover, the values for the activity, negative = inhibition in assay [2] (setting [21]) and in [2] (setting [22]) were 7.09% (inactive) and 5.8% (inactive), respectively. Further, the Potency entry in [3], in [4], in [5], in assay [6], in [7] and in [8] was “inactive” each time. The Potency result in assay [9], in [10], in assay [17], in assay [11], in assay [12] and in assay [13] was “inactive” in each case. Moreover, the Potency result in assay [14], in assay [15] and in [16] was “inactive” throughout.

Take `Cc1nccn1CC1CCc2c(c3ccccc3n2C)C1=O` (stereo not drawn): the values for the z-score in assay [1] (setting [18]), in assay [1] (setting [19]) and in [1] (setting [20]) were 0.748, 0.745 and 0.411, respectively.

With `COc1c(O)cc2c(c1O)[C@@H]1O[C@H](CO)[C@@H](O)[C@H](O)[C@H]1OC2=O`, the z-score was 0.427 in assay [1] (setting [18]), 0.313 in [1] (setting [19]) and -0.262 in [1] (setting [20]).

Take `Cc1cc2cc3c(C)cc(=O)oc3c(C)c2o1`: the activity, negative = inhibition in assay [2] (at 12.8 µM (top of the series), parasite line A) is 2% (inactive); in assay [2] (at 12.8 µM (top of the series), parasite line B) it was 12.4% (inactive). In addition, the Potency result in assay [3], in assay [4], in [5], in [6], in assay [7] and in assay [8] was “inactive” throughout. The Potency entry in [9], in [10], in assay [17], in [11], in [12] and in assay [13] was “inactive” each time. The Potency entry in assay [14], in [15] and in assay [16] was “inactive” in each case.
